# aSyn 5UTR act: Activators via SNCA 5'UTR binding, MLPCN | activity score, % (tested at 7.5 µM), hits read low | alpha-synuclein 5'UTR reporter, activators screen | AID 1814, 2009 | 300,000 tested, 7.1% active; in the data active = activity score below about -60%
# Numbers without * were called inactive. Not all results are given here.
SMILES,aSyn 5UTR act
c1ccc(OCCOc2ncnc3ccccc23)cc1,-184*
CCC(=O)Nc1cccc(C(=O)/C=C/c2cc(Br)ccc2OC)c1,-125*
COc1ccc(-c2ccc3c(N)c(C(=O)c4cccc(OC)c4)sc3n2)cc1,-71*
COc1cccc(NC(=O)C(=O)NCCC2CCCCN2S(=O)(=O)c2cccs2)c1 (configuration not stated),-148*
Cc1ccc(-n2c(C)nc3c(cnn3-c3ccc(C)c(C)c3)c2=O)cc1C,-101*
Cc1occc1C(=O)N/N=C/C=C/c1ccc(N(C)C)cc1,-129*
Cc1cc(C(=O)CSc2ccccc2)cc(C)c1O,-160*
c1ccc(-n2ncc3c2ncn2nc(-c4ccco4)nc32)cc1,-131*
O=C(Nc1cccnc1)c1cn(-c2ccccc2)nc1-c1cccs1,-84*
O=C(Nc1nccs1)c1cn2ccccc2n1,65
CC(=O)N1CCN(c2ccc(NC(=O)c3ccco3)cc2)CC1,-83*
CCOC(=O)c1sc(=NC(=O)c2ccc(C)cc2)n(C)c1C,-196*
C=C(C)CSc1nc2nc(C)c(Br)cc2[nH]1,-73*
CS(=O)(=O)Nc1ccc(C(=O)Nc2ccc3c(c2)OCCO3)cc1,-169*
Cc1cc(NC(=O)c2cc(C3CC3)on2)no1,-96*
CN(C)CCC(=O)C(Cc1ccccc1)c1ccccc1 (configuration not stated),99
O=C(Nc1ccc(Br)cc1)c1cnc[nH]1,-107*
Cc1cccc(C(=O)NCC(=O)OCC(=O)c2cc(C)n(CC3CCCO3)c2C)c1 (configuration not stated),-102*
CC(=O)Cc1nsc(Nc2ccc3c(c2)OCCO3)n1,-125*
O=C(CCc1ccccc1)Nc1ccc2c(c1)OCCO2,-102*
C=CCNc1nc(C(=O)OCC(=O)c2ccc(OC)cc2OC)cs1,-82*
C=CCNC(=O)c1c(Br)cnn1-c1ccc(C)cc1,-88*
COc1ccc(C)cc1NS(=O)(=O)c1ccc(NC(=O)CN(c2cc([N+](=O)[O-])ccc2C)S(C)(=O)=O)cc1,114
Cc1cc(C)nc(NC(=O)/C=C/c2ccc(Cl)cc2Cl)c1,-129*
CNc1sc(C(=O)c2ccc(F)cc2)c(N)c1-c1nc2ccccc2s1,-137*
SMILES,aSyn 5UTR act
Cc1ccc(/C=N/NC(=O)c2ccc(Br)o2)s1,-111*
CCc1c(C(=O)Nc2ccccc2C(N)=O)csc1C,-62*
Cc1cccc(N/N=C(\C(N)=O)C2=NC(C)(C)Cc3ccccc32)c1,59
CCOc1ccc(Nc2cc(C)nc(-n3nc(C)cc3C)n2)cc1,63
CCC(=O)Nc1cccc(NC(=S)NC(=O)c2cc3ccccc3o2)c1,-133*
O=C(N/N=C/c1ccc(F)cc1)c1sccc1OCc1ccc(F)cc1,-94*
O=C(NCC(=O)N1CCc2ccccc2C1)c1ccccc1Cl,-101*
CC1CCc2c(sc(NC(=S)NC(=O)c3ccccc3)c2C#N)C1 (configuration not stated),-74*
CCOc1ccc(/C=C2\CCc3ccccc3C2=O)cc1,-170*
Cc1cc(NCCCN)nc(-c2ccccc2O)n1,-69*
CCC(C)NC(=O)c1cc(CC(C)C)on1 (configuration not stated),-68*
CCCCc1c(C)c(C#N)c2nc3ccccc3n2c1Cl,109
CCOC(=O)Cn1cncc1-c1ccc([N+](=O)[O-])cc1,-119*
Cc1nn(C)cc1CNC(=O)Nc1cccc(Cl)c1,-169*
COc1cccc(-c2nc(-c3ccc4c(c3)NC(=O)CO4)cs2)c1,-197*
CCCOc1ccc(OCCSc2ncccn2)cc1,-167*
Cc1ccc(C2=NNC(C(O)C(O)C(O)CO)S2)cc1 (configuration not stated),-66*
COc1ccc(OC)c(C(=O)NC2CC(C)(C)Cc3c2cnn3-c2ccccc2)c1 (configuration not stated),67
O=C(O)c1cccc(NC(=S)N/N=C/c2ccccc2OCc2ccc(Br)cc2)c1,-84*
N#C/C(=C/c1ccc(N2CCCCCC2)o1)c1ccc(F)cc1,-111*
O=C(Nc1nc2ccccc2[nH]1)c1cccc(Cl)c1,-151*
COc1cc2c(cc1NC(=O)Cc1ccc(C)cc1)oc1ccccc12,-130*
COc1ccc(NC(=O)c2cccnn2)cc1,-97*
O=C(Oc1ccc(-c2cnc3ccccc3n2)cc1)c1ccc(Br)o1,-117*
CSc1cccc(NCc2ccc([N+](=O)[O-])cc2)c1,-63*
SMILES,aSyn 5UTR act
Cc1ccc2nc(NC(=O)CSCC(=O)OCC(=O)c3ccc(Br)cc3)sc2c1,83
O=C(NCC1CCCO1)c1c(O)c2c([nH]c1=O)CCCC2 (configuration not stated),-112*
Cn1cc(Br)c(C(=O)Nc2sc3c(c2C(N)=O)CCC3)n1,-95*
O=C(NCCc1ccccc1)c1cccc([N+](=O)[O-])c1,-77*
CC(C)(C)C(=O)NC(=S)Nc1sc2c(c1C(N)=O)CCC2,-88*
CN1CCC(C2(O)c3ccccc3CCc3ccccc32)CC1,-62*
S=C(c1ccc(-c2ccc(Br)cc2)o1)N1CCCCC1,-201*
Nc1ccc2nc(NC(=O)C3CCCCC3)sc2c1,-124*
Oc1ccc(N=Nc2c(O)ccc3ccccc23)cc1,-98*
Oc1ccc(/C=C/c2ccnc3ccccc23)cc1,-112*
O=C(CS(=O)(=O)c1ccccc1)N1CCc2ccccc21,-107*
CC1CCc2c(sc(/N=C/N(C)C)c2C#N)C1 (configuration not stated),-80*
N#C/C(=N\Nc1ccc([N+](=O)[O-])cc1)C(=N)N1CCOCC1,-109*
O=[N+]([O-])c1cccc2ccc(/C=C/c3ccc(Cl)cc3)nc12,-149*
C=CCOC(=O)c1[nH]c2c(c1C)C(=O)CC(c1ccco1)C2 (configuration not stated),69
CC(C)(C)c1ccc(C(=O)NC(=S)N2CCOCC2)cc1,-102*
Nc1c(C(=O)Nc2ccc(S(=O)(=O)N3CCCC3)cc2)sc2nc3ccc(OC(F)(F)F)cc3cc12,109
Fc1ccc(-c2csc(-c3ccccn3)n2)cc1F,-112*
N#Cc1cccc(NCC(=O)Nc2ccc3c(c2)OCCO3)c1,-69*
CC(C)c1ccc(NC(=O)CCc2ccccc2)cc1,-389*
O=[N+]([O-])c1cccc2ccc(/C=C/c3ccc(F)cc3)nc12,-291*
O=C(Nc1cccc(/C=C/c2nc3ccccc3c(=O)[nH]2)c1)c1ccccc1Cl,-132*
CCn1cnc2sc(C(=O)Oc3ccc(Br)cc3)c(C)c2c1=O,-77*
CCOC(=O)c1cnc2cc(-c3ccc(Cl)cc3)nn2c1N,-87*
O=C(Nc1ccc(Cl)cc1)c1ccc2snnc2c1,-149*
SMILES,aSyn 5UTR act
Cc1ccc(NC(=O)c2ccc3c(c2)OCCO3)cc1S(=O)(=O)Nc1cccc(Cl)c1,-95*
CC(=O)Nc1ccc2nc(-c3ccccn3)[nH]c2c1,-158*
COc1ccc(CCNc2nc3ccccc3n3nnnc23)cc1OC,-106*
COc1ccc(N=Cc2sc(O)c3ccccc23)cc1,-274*
COc1ccccc1OCc1cc(C(=O)N(C)CCC2CCCCO2)no1 (configuration not stated),-96*
Cc1ccc(-c2ccc3c(c2)S(=O)(=O)c2ccccc2C3=O)cc1,-156*
CS(=O)(=O)NCc1ccc(C(=O)NCCOc2ccccc2)cc1,-120*
O=C(Nc1nccs1)c1ccc(-c2ccc([N+](=O)[O-])cc2)o1,-141*
Cc1ccc(-n2nc(C)c3c(C)c(CCC(=O)Nc4ccc(CN5CCCC5)cc4)c(C)nc32)cc1,104
O=C(/C=C/c1cccc(F)c1)c1ccc(N2CCOCC2)cc1,-80*
O=C(Nc1ccc2oc(-c3ccccc3)nc2c1)c1ccco1,-156*
COCc1cccc(NC(=O)CCc2ccccc2)c1,-99*
Cc1ccc(-c2nnc(-c3cccc(NC(=O)c4cccs4)c3)o2)cc1,-94*
CCOC(=O)c1c(C)[nH]c(C2=NNC(=Nc3ccccc3OC)SC2)c1C,-90*
Cc1c(/C=C/C(=O)c2ccc(Cl)s2)cnn1C,-163*
CCCCCCCCCCOC(=O)Cn1c(COc2cccc(C)c2)[n+](C)c2ccccc21,65
Cc1ccsc1/C=N/NC(=O)c1ccc2ccccc2c1,-216*

# Source: PubChem (Broad Institute)
